Measurements published in PubChem BioAssay AID1159580 (chemical genetic matrix, 2015).
Out of some 5,500 compounds screened, about 2,000 (36%) were called active. Roughly 18% stayed inconclusive and do not appear here. No stated cut-off is given here; in the data, active means normalized growth mostly below about 0.91 (no sharp cut-off); inconclusive means no clear call, values can overlap the other calls; inactive means mostly above about 0.92. The list shows a part of the results.

Test: chemical genetic growth profiling, strain panel (AID 1159580);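 further: tested at 20 µM; growth read once vehicle control cultures reached saturation at 30 °C; 1 = growth at the plate median or of vehicle wells; lower values mean less growth of the strain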
Settings: S. cerevisiae deletion strains, growth OD

Measured: normalized growth

NNC(=O)c1oc2nc(-c3ccccc3)cc(-c3ccccc3)c2c1N
inactive: locus YAR019C, strain CDC15, hits give low values 0.972 | locus YBL105C, strain PKC1, hits give low values 0.986 | locus YBR135W, strain CKS1, hits give low values 0.984 | locus YBR136W, strain MEC1, hits give low values 0.985 | locus YBR160W, strain CDC28, hits give low values 0.987 | locus YDL017W, strain CDC7, hits give low values 0.985 | locus YDL028C, strain MPS1, hits give low values 0.983 | locus YDL101C, strain DUN1, hits give low values 0.981 | locus YDL108W, strain KIN28, hits give low values 0.978 | locus YDL132W, strain cdc53, hits give low values 0.971 | locus YDL214C, strain PRR2, hits give low values 0.921 | locus YDR052C, strain DBF4, hits give low values 0.997 | locus YDR054C, strain cdc34, hits give low values 0.962 | locus YDR226W, strain ADK1, hits give low values 0.985 | locus YDR477W, strain SNF1, hits give low values 0.934 | locus YER123W, strain YCK3, hits give low values 0.913 | locus YER133W, strain GLC7, hits give low values 0.93 | locus YFL009W, strain cdc4, hits give low values 0.983 | locus YFL029C, strain CAK1, hits give low values 0.965 | locus YFR003C, strain YPI1, hits give low values 0.984 | locus YFR019W, strain FAB1, hits give low values 0.924 | locus YFR028C, strain CDC14, hits give low values 0.976 | locus YGR040W, strain KSS1, hits give low values 0.93 | locus YGR052W, strain FMP48, hits give low values 0.952 | locus YGR092W, strain DBF2, hits give low values 0.943 | locus YHR030C, strain SLT2, hits give low values 0.979 | locus YHR079C, strain IRE1, hits give low values 1.01 | locus YHR082C, strain KSP1, hits give low values 0.998 | locus YHR205W, strain SCH9, hits give low values 0.914 | locus YIL147C, strain SLN1, hits give low values 0.984 | locus YJL095W, strain BCK1, hits give low values 0.891 | locus YJL128C, strain PBS2, hits give low values 0.95 | locus YJL157C, strain FAR1, hits give low values 0.924 | locus YJR016C, strain ILV3, hits give low values 0.98 | locus YJR066W, strain TOR1 (second series), hits give low values 0.887 | locus YJR066W, strain TOR1, hits give low values 0.983 | locus YKL048C, strain ELM1, hits give low values 0.956 | locus YKL067W, strain YNK1, hits give low values 0.948 | locus YKL101W, strain HSL1, hits give low values 0.937 | locus YKL193C, strain SDS22, hits give low values 0.977 | locus YKL203C, strain TOR2, hits give low values 0.989 | locus YLR133W, strain CKI1, hits give low values 0.942 | locus YLR403W, strain SFP1, hits give low values 0.924 | locus YML070W, strain DAK1, hits give low values 0.899 | locus YMR001C, strain CDC5, hits give low values 0.988 | locus YMR205C, strain PFK2 (second series), hits give low values 0.953 | locus YMR277W, strain FCP1, hits give low values 0.983 | locus YNL006W, strain LST8, hits give low values 0.978 | locus YNL020C, strain ARK1, hits give low values 0.935 | locus YNL161W, strain CBK1, hits give low values 0.989 | locus YNL183C, strain NPR1, hits give low values 0.946 | locus YNL207W, strain RIO2, hits give low values 0.965 | locus YNL222W, strain SSU72, hits give low values 0.981 | locus YNL307C, strain MCK1 (second series), hits give low values 0.895 | locus YOL078W, strain AVO1, hits give low values 0.954 | locus YOL136C, strain PFK27, hits give low values 0.844 | locus YOR061W, strain CKA2, hits give low values 0.958 | locus YOR119C, strain RIO1, hits give low values 0.996 | locus YOR231W, strain MKK1, hits give low values 0.884 | locus YOR329C, strain SCD5, hits give low values 0.985 | locus YPL031C, strain PHO85, hits give low values 0.907 | locus YPL153C, strain RAD53, hits give low values 0.953 | locus YPL204W, strain HRR25, hits give low values 0.907 | locus YPL209C, strain IPL1, hits give low values 0.982 | locus YPL256C, strain CLN2, hits give low values 0.939 | locus YPR025C, strain CCL1, hits give low values 0.984 | locus YPR106W, strain ISR1, hits give low values 0.977 | locus YPR111W, strain DBF20, hits give low values 0.961 | strain NNK1, hits give low values 0.97 | strain TSCII, hits give low values 0.98
active: locus YLR113W, strain HOG1, hits give low values 0.813

COC(=O)[C@H](NC(=O)c1cc(-c2ccccc2)nc2ccccc12)c1ccccc1
inactive: locus YAL013W, strain DEP1, hits give low values 1.02 | locus YAL040C, strain CLN3, hits give low values 1.01 | locus YCL061C, strain MRC1 (second series), hits give low values 0.998 | locus YDR363W, strain ESC2, hits give low values 0.989 | locus YER002W, strain NOP16, hits give low values 1.01 | locus YGR078C, strain PAC10, hits give low values 0.984 | locus YJR075W, strain HOC1, hits give low values 1 | locus YNL128W, strain TEP1, hits give low values 0.996 | locus YNL153C, strain GIM3, hits give low values 1 | locus YNL175C, strain NOP13, hits give low values 1.01 | locus YNL197C, strain WHI3, hits give low values 0.989 | locus YNL224C, strain SQS1, hits give low values 1.02 | locus YNL322C, strain KRE1, hits give low values 0.999 | locus YOR083W, strain WHI5 (second series), hits give low values 1.06 | locus YPL055C, strain LGE1, hits give low values 0.99 | locus YPL241C, strain CIN2, hits give low values 0.999
